# The supplement of paper PMC6555819
# Assays:
# Experiment in all cases: PBM binding z-score (relative to random genomic background probes); higher = stronger binding; sequences stand for … in GC…GCGATTGACAGCGTAGAATGAAGG
# [1] = tested on: PPARg:RXRa DBDmut IVT, anti-RXR (DBD mutation: RXRa K156A/R161A, NR concentration 270 nM, RXRa partner concentration 90 nM)
# Outline: (§1)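 Custom Agilent 4×180K protein-binding microarrays carried double-stranded probes. Their 34-nt variable regions held direct-repeat seeds, single-nucleotide variants, half-site ablations and random human genomic background sequences. Arrays were incubated 1 h with ligand-free nuclear receptor dimers in PBS pH 7.4, 2% milk, 0.02% Triton X-100, 1 mM DTT, 0.2 mg/mL BSA and 0.4 mg/ml salmon testes DNA. Antibodies against each partner (one per run) detected binding, and scanned fluorescence was regression-normalized. Binding z-scores use random background probes as reference.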
# [2] = tested on: PPARg:RXRa IVT, anti-PPARg (NR concentration 270 nM, RXRa partner concentration 90 nM)
# Outline: as §1
# [3] = tested on: PPARg DBDmut:RXRa IVT, anti-PPARg (DBD mutation: PPARg1 K132A/R137A, NR concentration 270 nM, RXRa partner concentration 90 nM)
# Outline: as §1
# [4] = tested on: PPARg DBDmut IVT, anti-PPARg (DBD mutation: PPARg1 K132A/R137A, NR concentration 270 nM)
# Outline: as §1
# [5] = tested on: PPARg homodimer (NR concentration 180 nM)
# Outline: as §1
# [6] = tested on: PXR:RXRa (NR concentration 270 nM, RXRa partner concentration 90 nM)
# Outline: as §1
# [7] = tested on: PXR homodimer (NR concentration 270 nM)
# Outline: as §1
# [8] = tested on: RARa:RXR (NR concentration 270 nM, RXRa partner concentration 90 nM)
# Outline: as §1
# [9] = tested on: RARa homodimer (NR concentration 270 nM)
# Outline: as §1
# [10] = tested on: RARb:RXRa (NR concentration 270 nM, RXRa partner concentration 90 nM)
# Outline: as §1
Sequence,PBM binding z-score [1],PBM binding z-score [2],PBM binding z-score [3],PBM binding z-score [4],PBM binding z-score [5],PBM binding z-score [6],PBM binding z-score [7],PBM binding z-score [8],PBM binding z-score [9],PBM binding z-score [10]
TCTTGTAGATCAATAGAGGTTAAGAAAGTGCGCT,1.96,1.06,0.946,0.475,0.36,2.86,0.0612,1.67,-0.172,0.91
ATCTCTAGGTAAAAGTTCAGTGCATCCCGAGGAT,1.88,3.85,0.957,1.05,1.6,2.28,2.08,1.69,1.4,2.36
CCTACTGGCCCAAAAAGGTCATTGATGCCGATAA,0.453,1.52,-0.0321,-0.749,3.4,4.99,2.07,5.65,2.16,3.99
CGTCCAAGGTCATAGGAGGTAAGTGAAGACAGAT,2.54,3.38,0.738,0.602,2.39,4.29,1.22,3.98,1.57,4.88
AGAACGAGGGCTCGCTGAGTTGATAGCAGAGTAG,-0.0756,-0.495,-1.3,-0.699,-0.792,-0.724,-0.639,-0.678,-1.21,-0.365
AGAATGAAGTTATACGTAGATCAGGGAAGAAAGT,-0.998,-0.385,1.2,0.896,-0.353,-0.161,0.326,-0.215,0.239,-0.131
CCTATGAGTTGACCATAAGGGCAACCGAAGCTCG,-0.0484,0.26,-0.849,-0.386,1.05,1.1,0.421,1.51,0.579,1.72
CGAACTAGGTCAGACCAGGACAGTGAAGGATGAT,7.38,7.63,1.83,0.713,0.868,1.61,-0.171,1.37,-0.466,3.2
CCTACTGGGCCATTCAGCGGTCATTGATCATATG,4.3,3.25,0.0512,-0.76,0.303,-0.111,-0.0854,0.0105,0.0285,1.2
TCTAGCAGGCCGGAGGGTCACTCAAGAGGTACGG,0.524,-0.0805,-0.889,-1.31,0.278,0.98,-0.311,1.65,-0.429,1.74
CGACAAAGTTCAAGGTAACGTAACAGAAAGCAGC,0.277,1.76,0.591,0.507,2.08,3.81,2.44,3.27,1.06,4.89
TCATATAGGTAAATAGGTGAAAGTCCGTAAGTTA,5.74,6.26,1.25,1.38,1.18,1.13,0.363,1.44,1.54,0.905
TTACCAAGGTGAAGGTCTTTGATCCCTCTGTAGA,1.88,3.26,-0.214,0.0438,0.225,0.389,-0.43,0.847,-0.184,1.65
GCATATAGGTAATACAAGTTGAAAGTCCGATTGT,4.35,2.61,1.06,0.954,0.423,0.787,0.733,0.761,0.554,0.148
CCTACTTGGCCATCAGGTCATTGATATCAACGTT,1.33,1.93,0.603,0.617,1.82,1.95,1.62,2.17,1.76,2.19
ATCTCTAGGTAAAAGTTCAGCGAATCCCGAGGAT,2.55,4.3,1.19,1.67,2.4,2.46,1.54,2.48,0.715,2.93
TCGATTAGGTTAGTCGGGGCATTCAGCCAACATA,2.2,0.996,0.0217,-0.0761,0.302,0.39,0.0297,0.45,-0.0114,0.705
CCTTACTGGTCACTCCAGGTTATAGCATCGGAGT,0.949,1.07,0.287,0.23,0.774,0.989,0.586,0.883,1.05,1.53
AGTCAAAGTTCATCTATGTAACGTAAGATATGCT,0.144,2.33,0.955,1.14,3.7,5.09,5.26,3.82,1.52,4.89
TCTGCTAGGTCAGTTGGTCAGCTGACGAGCTGCC,2.95,3.18,1.59,1.47,0.336,0.0252,-1.5,0.0768,-1.43,3.42
TCTAGCAGGCCAGAGGGTCACTCTAGAGGTACGG,0.721,0.95,-0.508,-0.98,0.476,1.24,-0.322,2.07,-0.492,2.27
CCTTACGGGTCACTGACAGGTTATTGCATTTGGA,3.48,3.61,0.525,0.563,2.74,3.89,0.344,4.51,0.71,4.04
TTACCAAGGTGAAAGGTCGTAGATGCACGCCTTG,2.23,5.05,1.07,0.00894,2.17,4.04,0.0928,5.82,-0.336,3.31
TCTTGTAGATCAAGCAGGATAAGAAAGCCTGAGT,1.53,0.265,0.695,0.533,0.027,-0.0334,0.538,0.108,0.37,-0.349
